Laboratory results taken from PubChem BioAssay AID1159580 (chemical genetic matrix, 2015).
About 2,000 (36%) of roughly 5,500 compounds were called active. About 18% were inconclusive and are not listed. The list shows a part of the results. A number with no mark means an inactive call. Rule as the data show it: active = normalized growth mostly below about 0.91 (no sharp cut-off); inconclusive = no clear call, values can overlap the other calls; inactive = mostly above about 0.92.

Assay: chemical genetic growth profiling, strain panel (AID 1159580);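 also: tested at 20 µM; growth read once vehicle control cultures reached saturation at 30 °C; 1 = growth at the plate median or of vehicle wells; lower values mean less growth of the strain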
Conditions: growth OD

**Q.** What does the source list for `c1ccc2[nH]c(-c3cscn3)nc2c1`?
**A.** normalized growth (S. cerevisiae deletion strains, locus YKL068W, hits give low values): 1; normalized growth (S. cerevisiae deletion strains, locus YKL085W, strain MDH1 (second series), hits give low values): 0.996; normalized growth (S. cerevisiae deletion strains, locus YKL085W, strain MDH1, hits give low values): 0.996; normalized growth (S. cerevisiae deletion strains, locus YKL160W, strain elf1, hits give low values): 1.01; normalized growth (S. cerevisiae deletion strains, locus YKL190W, strain CNB1, hits give low values): 0.993; normalized growth (S. cerevisiae deletion strains, locus YKR001C, strain vps1, hits give low values): 0.976; normalized growth (S. cerevisiae deletion strains, locus YKR026C, strain gcn3, hits give low values): 1.02; normalized growth (S. cerevisiae deletion strains, locus YKR091W, strain srl3, hits give low values): 1.01; normalized growth (S. cerevisiae deletion strains, locus YLL001W, strain dnm1, hits give low values): 1; normalized growth (S. cerevisiae deletion strains, locus YLL026W, hits give low values): 1.01; normalized growth (S. cerevisiae deletion strains, locus YLL041C, strain sdh2, hits give low values): 1.02; normalized growth (S. cerevisiae deletion strains, locus YLR027C, strain aat2, hits give low values): 1.01; normalized growth (S. cerevisiae deletion strains, locus YLR039C, strain RIC1, hits give low values): 0.963; normalized growth (S. cerevisiae deletion strains, locus YLR058C, strain SHM2, hits give low values): 0.997; normalized growth (S. cerevisiae deletion strains, locus YLR102C, strain apc9, hits give low values): 1.01; normalized growth (S. cerevisiae deletion strains, locus YLR113W, strain HOG1, hits give low values): 0.985; normalized growth (S. cerevisiae deletion strains, locus YLR221C, strain rsa3, hits give low values): 0.97; normalized growth (S. cerevisiae deletion strains, locus YLR258W, strain gsy2, hits give low values): 0.968; normalized growth (S. cerevisiae deletion strains, locus YLR262C, strain YPT6 (second series), hits give low values): 0.95; normalized growth (S. cerevisiae deletion strains, locus YLR262C, strain YPT6, hits give low values): 0.968; normalized growth (S. cerevisiae deletion strains, locus YLR268W, strain sec22, hits give low values): 0.945; normalized growth (S. cerevisiae deletion strains, locus YLR320W, strain mms22, hits give low values): 0.899; normalized growth (S. cerevisiae deletion strains, locus YLR330W, strain CHS5, hits give low values): 0.995; normalized growth (S. cerevisiae deletion strains, locus YLR342W, strain FKS1 (second series), hits give low values): 1.01; normalized growth (S. cerevisiae deletion strains, locus YLR342W, strain FKS1, hits give low values): 1; normalized growth (S. cerevisiae deletion strains, locus YLR357W, strain rsc2, hits give low values): 0.984; normalized growth (S. cerevisiae deletion strains, locus YLR370C, strain arc18, hits give low values): 0.975; normalized growth (S. cerevisiae deletion strains, locus YLR371W, strain rom2, hits give low values): 1.02; normalized growth (S. cerevisiae deletion strains, locus YLR384C, strain iki3, hits give low values): 1.01; normalized growth (S. cerevisiae deletion strains, locus YLR418C, strain cdc73, hits give low values): 0.979; normalized growth (S. cerevisiae deletion strains, locus YML016C, strain PPZ1, hits give low values): 0.997; normalized growth (S. cerevisiae deletion strains, locus YML032C, strain rad52, hits give low values): 0.979; normalized growth (S. cerevisiae deletion strains, locus YML120C, strain ndi1, hits give low values): 1; normalized growth (S. cerevisiae deletion strains, locus YML124C, strain tub3, hits give low values): 0.636 (active); normalized growth (S. cerevisiae deletion strains, locus YMR058W, strain fet3, hits give low values): 0.993; normalized growth (S. cerevisiae deletion strains, locus YMR078C, strain ctf18, hits give low values): 1; normalized growth (S. cerevisiae deletion strains, locus YMR125W, strain sto1, hits give low values): 1.04; normalized growth (S. cerevisiae deletion strains, locus YMR129W, hits give low values): 1.01; normalized growth (S. cerevisiae deletion strains, locus YMR205C, strain PFK2, hits give low values): 0.982; normalized growth (S. cerevisiae deletion strains, locus YMR223W, strain ubp8, hits give low values): 1.02; normalized growth (S. cerevisiae deletion strains, locus YMR231W, strain pep5, hits give low values): 1.02; normalized growth (S. cerevisiae deletion strains, locus YMR263W, strain SAP30, hits give low values): 0.973; normalized growth (S. cerevisiae deletion strains, locus YMR307W, strain GAS1, hits give low values): 0.928; normalized growth (S. cerevisiae deletion strains, locus YNL067W, strain RPL9B, hits give low values): 0.961; normalized growth (S. cerevisiae deletion strains, locus YNL071W, strain lat1, hits give low values): 0.954; normalized growth (S. cerevisiae deletion strains, locus YNL128W, strain TEP1, hits give low values): 1.01; normalized growth (S. cerevisiae deletion strains, locus YNL153C, strain GIM3, hits give low values): 0.0845 (active); normalized growth (S. cerevisiae deletion strains, locus YNL183C, strain NPR1, hits give low values): 0.927; normalized growth (S. cerevisiae deletion strains, locus YNL209W, strain ssb2, hits give low values): 0.984; normalized growth (S. cerevisiae deletion strains, locus YNL233W, strain BNI4, hits give low values): 0.958; normalized growth (S. cerevisiae deletion strains, locus YNL248C, strain rpa49, hits give low values): 1.01; normalized growth (S. cerevisiae deletion strains, locus YNL250W, strain rad50, hits give low values): 1.04; normalized growth (S. cerevisiae deletion strains, locus YNL271C, strain bni1, hits give low values): 1; normalized growth (S. cerevisiae deletion strains, locus YNL298W, strain CLA4, hits give low values): 1.01; normalized growth (S. cerevisiae deletion strains, locus YNL307C, strain MCK1, hits give low values): 1; normalized growth (S. cerevisiae deletion strains, locus YNL322C, strain KRE1 (second series), hits give low values): 0.991; normalized growth (S. cerevisiae deletion strains, locus YNL322C, strain KRE1, hits give low values): 0.987; normalized growth (S. cerevisiae deletion strains, locus YNR049C, strain mso1, hits give low values): 1.01; normalized growth (S. cerevisiae deletion strains, locus YNR052C, strain pop2, hits give low values): 0.983; normalized growth (S. cerevisiae deletion strains, locus YOL012C, strain htz1): 2.38; normalized growth (S. cerevisiae deletion strains, locus YOL147C, strain pex11, hits give low values): 1.01; normalized growth (S. cerevisiae deletion strains, locus YOR001W, strain rrp6, hits give low values): 1; normalized growth (S. cerevisiae deletion strains, locus YOR061W, strain CKA2, hits give low values): 0.996; normalized growth (S. cerevisiae deletion strains, locus YOR069W, strain VPS5, hits give low values): 1; normalized growth (S. cerevisiae deletion strains, locus YOR070C, strain gyp1, hits give low values): 0.991; normalized growth (S. cerevisiae deletion strains, locus YOR080W, strain dia2, hits give low values): 1.01; normalized growth (S. cerevisiae deletion strains, locus YOR083W, strain WHI5, hits give low values): 0.977; normalized growth (S. cerevisiae deletion strains, locus YOR106W, strain vam3, hits give low values): 1.03; normalized growth (S. cerevisiae deletion strains, locus YOR136W, strain idh2, hits give low values): 0.995; normalized growth (S. cerevisiae deletion strains, locus YOR144C, strain elg1, hits give low values): 1.02; normalized growth (S. cerevisiae deletion strains, locus YOR184W, strain ser1, hits give low values): 0.932; normalized growth (S. cerevisiae deletion strains, locus YOR231W, strain MKK1, hits give low values): 1; normalized growth (S. cerevisiae deletion strains, locus YOR265W, strain rbl2, hits give low values): 0.997; normalized growth (S. cerevisiae deletion strains, locus YOR270C, strain vph1, hits give low values): 0.961; normalized growth (S. cerevisiae deletion strains, locus YOR290C, strain snf2, hits give low values): 0.944; normalized growth (S. cerevisiae deletion strains, locus YOR316C, strain cot1, hits give low values): 0.998; normalized growth (S. cerevisiae deletion strains, locus YPL051W, strain arl3, hits give low values): 0.991; normalized growth (S. cerevisiae deletion strains, locus YPL078C, strain atp4, hits give low values): 0.995; normalized growth (S. cerevisiae deletion strains, locus YPL106C, strain sse1, hits give low values): 1.08; normalized growth (S. cerevisiae deletion strains, locus YPL240C, strain hsp82, hits give low values): 0.997; normalized growth (S. cerevisiae deletion strains, locus YPL241C, strain CIN2, hits give low values): 0.0871 (active); normalized growth (S. cerevisiae deletion strains, locus YPL256C, strain CLN2, hits give low values): 0.957; normalized growth (S. cerevisiae deletion strains, locus YPR119W, strain clb2, hits give low values): 1.01; normalized growth (S. cerevisiae deletion strains, locus YPR141C, strain kar3, hits give low values): 1.01; normalized growth (S. cerevisiae deletion strains, locus YPR163C, strain tif3, hits give low values): 1; normalized growth (S. cerevisiae deletion strains, locus YPR167C, strain met16, hits give low values): 1; normalized growth (S. cerevisiae deletion strains, strain wtn01, hits give low values): 0.977; normalized growth (S. cerevisiae strains, strain wild type, hits give low values): 0.995
